Giardia FBPA inh-1 – qHTS Assay for Inhibitors of Fructose-1,6-bisphosphate Aldolase from Giardia Lamblia. A8B2U2. purified Giardia FBPA. Potency, µM (top dose mostly 59.6 µM), for inactives: at the highest dose activity, negative = inhibition, hits mostly inhibitors. 290,000 compounds, 0.71% hits. AID 2451, 2010; further: potency means the concentration at half of the fitted maximal effect; nearly all actives have a fitted effect of over 55% in size
Target sequence (A8B2U2 whole entry, looked up): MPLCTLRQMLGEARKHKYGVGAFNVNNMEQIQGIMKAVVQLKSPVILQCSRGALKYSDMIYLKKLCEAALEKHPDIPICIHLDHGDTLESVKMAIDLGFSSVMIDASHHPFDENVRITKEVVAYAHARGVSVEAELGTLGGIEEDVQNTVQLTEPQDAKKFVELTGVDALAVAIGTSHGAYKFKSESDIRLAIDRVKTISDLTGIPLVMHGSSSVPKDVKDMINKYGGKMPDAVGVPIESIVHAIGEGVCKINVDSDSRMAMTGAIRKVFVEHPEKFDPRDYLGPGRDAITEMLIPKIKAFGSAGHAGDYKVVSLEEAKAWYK
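40 nM FBPA preincubated 10 min at RT with compound (up to 57.5 uM final), then substrate plus GAPDH/TPI/NAD/arsenate coupling and diaphorase/resazurin added. Fluorescence read after 20 min at RT, 525/598 nm.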
Pf growth 48h – Primary qHTS for delayed death inhibitors of the malarial parasite plastid, 48 hour incubation | AID 504832, 2011 | Potency, µM (titrated, usually from 28.7 µM), inactives show at the top dose activity change, negative = inhibition, hits mostly inhibitors | P. falciparum luciferase growth in erythrocytes, 48 h | 310,000 compounds, 5.9% hits; further: potency means the concentration at half of the fitted maximal effect
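Compounds are pin-transferred into medium, infected erythrocytes (2% hematocrit, 0.1% parasitemia final) are added, and plates sit one parasite generation at 37 C in 5% CO2. Detection reagent is then added and luminescence measured.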
Sm TGR block – qHTS Assay for the Inhibitors of Schistosoma Mansoni Peroxiredoxins; Schistosoma mansoni thioredoxin glutathione reductase (TGR), Q962Y6; purified TGR, DTNB reduction, TNB absorbance 405 nm; Potency, µM (doses to about 114 µM), inactives show at the highest dose activity change, negative = inhibition, actives largely listed as inhibitors; 360,000 compounds, 3% hits; AID 485364, 2010; further: potency means the concentration at half of the fitted maximal effect; nearly all actives have a fitted effect of over 60% in size
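TGR 20 nM + NADPH 100 uM (dispensed conc.), cpd preinc 15 min RT; start with NADPH (500 uM addition) then DTNB (15 mM addition). Kinetic TNB absorbance, 405 nm filter. Four-parameter Hill fit across titration.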
Pf growth 96h – Primary qHTS for delayed death inhibitors of the malarial parasite plastid, 96 hour incubation; P. falciparum luciferase reporter growth, 96 h; Potency, µM (top dose mostly 28.7 µM), for inactives: at the top dose activity change, negative = inhibition, usual class: inhibitors; 320,000 compounds, 6.9% hits; further: potency means the concentration at half of the fitted maximal effect
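Compounds incubated with erythrocytes infected by luciferase-expressing P. falciparum (2% hematocrit, 0.05% parasitemia final) for 96 hours, 37 C in 5% CO2. Growth inhibition scored as decreased luciferase luminescence.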
HCMV antiviral – qHTS Assay for inhibitors of the human cytomegalovirus (HCMV). activity change, negative = inhibition, % at 57.5 µM. HFF cells, HCMV-luciferase reporter, 72 h; active compounds read low. 410,000 compounds, 4.5% hits. AID 1259415, 2018; in the data active means activity change below about -60%; inconclusive means no clear call, values can overlap the other calls; inactive means above about -39%
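Steps: HFFs plated, 16 h 37C; compounds added; HCMV-luciferase added to MOI 1 PFU/cell; 72 h 37C; OneGlo reagent, 5 min room temperature; luminescence read, normalized to controls.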
Giardia growth – qHTS Assay for Inhibitors of Fructose-1,6-bisphosphate Aldolase from Giardia Lamblia: Giardia lamblia growth inhibition; Potency, µM (top dose mostly 57.5 µM), without a hit: at the top dose activity change, negative = inhibition, hits mostly inhibitors; Giardia lamblia trophozoite growth inhibition; shares compounds with Giardia FBPA inh-1; 1,500 compounds, 5% hits;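 further: potency means the concentration at half of the fitted maximal effect; trophozoites exposed to compound for 48 h at 37 °C; nearly all actives have a fitted effect of over 70% in size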
Mammalian tox – qHTS Assay for Inhibitors of Fructose-1,6-bisphosphate Aldolase from Giardia Lamblia: Mammalian cellular toxicity; shares compounds with Giardia FBPA inh-1; mammalian cell viability counter-screen, qHTS; Potency, µM (highest dose often 57.5 µM), for the others: at the top dose viability change, negative = toxicity, usual class: inhibitors; 1,500 compounds, 4% hits;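 further: Chinese hamster ovary cells used as mammalian cytotoxicity surrogate; viability measured as cellular ATP by luminescence; potency means the concentration at half of the fitted maximal effect; compound exposure lasted 48 h before reading; nearly all actives have a fitted effect of over 60% in size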
Giardia FBPA inh-2 – qHTS Assay for Inhibitors of Fructose-1,6-bisphosphate Aldolase from Giardia Lamblia: Primary screen confirmation; shares compounds with Giardia FBPA inh-1; purified Giardia aldolase enzyme activity, qHTS; Potency, µM (titrated, usually from 57.5 µM), inactives show at the highest dose activity change, negative = inhibition, most hits filed as inhibitors; 1,500 compounds, 5% hits; further: potency means the concentration at half of the fitted maximal effect; nearly all actives have a fitted effect of over 45% in size
Rabbit FBPA inh – qHTS Assay for Inhibitors of Fructose-1,6-bisphosphate Aldolase from Giardia Lamblia: Rabbit FBPA Selectivity; Potency, µM (top dose mostly 57.5 µM), without a hit: at the highest dose activity, negative = inhibition, actives largely listed as inhibitors; Rabbit muscle FBPA enzyme inhibition, selectivity counter-screen; shares compounds with Giardia FBPA inh-1; 1,500 compounds, 4% hits; further: potency means the concentration at half of the fitted maximal effect; nearly all actives have a fitted effect of over 60% in size
Target sequence (P00883 whole entry, looked up): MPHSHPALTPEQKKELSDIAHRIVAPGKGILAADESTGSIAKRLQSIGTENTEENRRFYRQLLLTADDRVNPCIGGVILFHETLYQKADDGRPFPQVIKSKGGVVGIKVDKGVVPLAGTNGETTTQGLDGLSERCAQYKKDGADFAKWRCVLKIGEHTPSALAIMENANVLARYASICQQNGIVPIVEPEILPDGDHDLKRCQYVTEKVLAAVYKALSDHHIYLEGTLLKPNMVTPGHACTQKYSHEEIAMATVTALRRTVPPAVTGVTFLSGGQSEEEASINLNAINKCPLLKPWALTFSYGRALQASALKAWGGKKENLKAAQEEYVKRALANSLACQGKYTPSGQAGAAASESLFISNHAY
GAPDH counter – qHTS Assay for Inhibitors of Fructose-1,6-bisphosphate Aldolase from Giardia Lamblia: Coupling assay counterscreen confirmation. GAPDH coupling enzyme counterscreen, biochemical, qHTS. AID 2795, 2010. Potency, µM (series often up to 57.5 µM), for the others: at the highest dose activity change, negative = inhibition, hits mostly inhibitors. 1,500 compounds, 6% hits. shares compounds with Giardia FBPA inh-1; further: potency means the concentration at half of the fitted maximal effect; nearly all actives have a fitted effect of over 55% in size
The depositor's hits bear a star; ? = inconclusive; / = no result given; [ ] = another dose, or the depositor's remark. Most compounds without a hit are left out; they make up all but 14% or so of the library. Unless noted, the call rests on the fitted dose curve; in most records, active means well fitted curve in the direction sought with a large enough effect; inconclusive means small, poorly fitted or top-dose-only effect, or another doubt; inactive means no such curve, though single readings can be large; an effect the other way counts as inactive or inconclusive. On the % scale 0 is the no-effect control and ±100 the full control effect.

SMILES | Giardia FBPA inh-1 | Pf growth 48h | Sm TGR block | Pf growth 96h | HCMV antiviral | Giardia growth | Mammalian tox | Giardia FBPA inh-2 | Rabbit FBPA inh | GAPDH counter
O=C(N/N=C/c1ccccn1)c1cc([N+](=O)[O-])cc([N+](=O)[O-])c1 | 9.98µM* | ? | -2.8% | 23.4% | 67.0 | 25.1µM* | ? | 0.8% | -7.6% | -6.0%
Cc1ccc(N2CCN(S(=O)(=O)c3ccc4c(c3)oc(=O)n4C)CC2C)cc1 (centres undefined) | / | ? | -0.4% | ? | ? | / | / | / | / | /
OC(COc1ccc(Cl)cc1)CN1CCC(Cc2ccccc2)CC1 (centres undefined) | / | -13.8% | 3.6% | ? | 0.7 | / | / | / | / | /
Cc1ccc(NC(=S)Nn2cnnc2)c(C)c1 | 12.6µM* | 3.9% | 3.9% | 25.2% | 19.0 | -17.5% | 12.9% | -1.0% | 10.1% | 10.8%
Cc1ccc(-c2[nH]ncc2/C=C(\C#N)C(=O)NC2CCCCC2)cc1 | -0.6% | ? | -1.7% | ? | -19.2 | / | / | / | / | /
Cc1ccc(C(=O)N/N=C\c2ccc([N+](=O)[O-])o2)cn1 | 11.2µM* | 3.7µM* | ? | 1.85µM* | ? | 3.16µM* | -19.2% | -7.2% | -3.4% | 1.3%
O=C(C1CCCN(Cc2ccccc2F)C1)N1CCCCC1 (centres undefined) | 12.6µM* | -11.4% | -1.8% | -27.7% | 47.2 | -3.0%[10.4 µM] | -6.5% | 4.1% | 11.9% | 12.5%
O=c1cc2c(=O)oc3cc(O)c(O)oc3c2c(O)c1O | 2.81µM* | 5.22µM* | ? | 8.28µM* | -18.8 | 15.1%[10.4 µM] | 20.5% | -26.6% | ? | -17.7%
COc1cc(-c2coc3c(C(=O)NCc4ccc(C(F)(F)F)cc4)cccc23)ccc1O | / | / | / | / | 3.6 | / | / | / | / | /
CC1CCC/C(=C\c2ccc(O)cc2)C1=O (centres undefined) | / | / | / | / | -35.3 | / | / | / | / | /
Cc1ccc(C=C2C(Cl)=C(Cl)C(Cl)=C2Cl)cc1 | 15.8µM* | ? | 0.631µM* | 0.6% | / | -10.4%[10.4 µM] | 8.7% | 1.7% | 8.5% | 14.5%
COc1cc(CN2CCC(C(=O)NCC(C)(C)CN(C)C)CC2)ccc1OCc1ccccc1 | 22.4µM* | 9.28µM* | 3.8% | ? | -93.9* | ? | -20.5% | 8.6% | 6.3% | 11.3%
O=C(O[C@@H]1OC2COC(=O)c3cc(O)c(O)c(O)c3-c3c(cc(O)c(O)c3O)C(=O)O[C@@H]([C@H]1O)[C@@H]2O)c1cc(O)c(O)c(O)c1 | ? | -10.9% | 28.2µM* | -102.1% | / | -32.9%[38.3 µM] | -5.7% | ? | ? | ?
O=C(N/N=C/c1ccccn1)c1ccc(NC(=O)c2cccc([N+](=O)[O-])c2)cc1 | 14.1µM* | -27.6% | 1.1% | ? | 1.8 | ? | -9.9% | 4.5% | -1.3% | -4.5%
Oc1c(C(Nc2nc3ccccc3s2)c2ccco2)ccc2cccnc12 (centres undefined) | 15.8µM* | 0.104µM* | ? | ? | -97.6* | 35.4% | ? | -22.6% | -2.6% | -7.5%
CCOc1ccc(S(=O)(=O)N(C)CC(=O)N2CCN(CC)CC2)cc1 | 19.2% | -0.4% | 3.6% | 10.4% | -10.3 | / | / | / | / | /
COc1ccc(C2=Nc3ccccc3NC(=O)C2N(Cc2ccc(F)cc2)C(=O)c2ccco2)cc1 (centres undefined) | / | / | / | / | 9.9 | / | / | / | / | /
S=c1[nH]nc(-c2ccccn2)n1/N=C/c1ccco1 | 19.9µM* | 1.8% | -0.5% | 21.6% | 7.5 | 7.0%[10.4 µM] | 14.6% | 3.8% | 16.2% | 4.7%
CC1(C)CC(NC(=S)Nc2ccc(S(N)(=O)=O)cc2)CC(C)(C)N1 | 8.89µM* | -19.5% | -12.3% | -0.4% | ? | 18.0%[38.3 µM] | -2.4% | -6.7% | -3.7% | -3.4%
O=C(NC(=S)Nc1ccccn1)c1cccc([N+](=O)[O-])c1 | 15.8µM* | -15.0% | 24.4% | -17.1% | ? | ? | -7.3% | 4.7% | 6.2% | 13.4%
Cc1ccc(/C=[N+](/C)[O-])cc1 | -0.3% | ? | 5.5% | 38.0% | -23.6 | / | / | / | / | /
COc1ccc([N+](=O)[O-])cc1NS(=O)(=O)c1cc(C(=O)N2CCN(C)CC2)ccc1OC | / | -1.2% | -7.2% | 10.4% | -28.8 | / | / | / | / | /
O=C(N/N=C/c1ccccn1)c1ccc2nc[nH]c2c1 | 15.8µM* | 38.6% | -1.5% | 45.3% | ? | 8.0%[10.4 µM] | 4.7% | 5.4% | 4.0% | -8.4%
Fc1ccc(Nc2nc(SCc3ccc(Cl)cc3)nc3ccccc23)cc1 | / | / | 11.6% | / | ? | / | / | / | / | /
CC(C)CC1C(C#N)=C(N)OC2=C1C(=O)CC(c1ccccc1)C2 (centres undefined) | -8.2% | ? | 0.5% | -23.4% | -0.1 | / | / | / | / | /
C(=C\CSc1ncn[nH]1)/CSc1ncn[nH]1 | ? | 13.8% | 0.1% | 9.7% | -14.6 | 0.4%[38.3 µM] | 3.6% | -1.8% | 1.0% | 1.9%
O=[N+]([O-])c1cc(S(=O)(=O)O)cc([N+](=O)[O-])c1NN(c1ccccc1)c1ccccc1 | -3.0% | -5.4% | 7.6% | -8.9% | -15.0 | / | / | / | / | /
COc1cccc(-n2cnc3scc(-c4cccs4)c3c2=O)c1 | -5.0% | -25.2% | 4.3% | / | -25.7 | / | / | / | / | /
